{"source": "paper PMC7862700", "about": "“An all-to-all approach to the identification of sequence-specific readers for epigenetic DNA modifications on cytosine”", "assay_in_all_cases": "DAPPL (digital affinity profiling via proximity ligation, sequencing); 10 mM Tris-HCl pH 7.5, 50 mM NaCl, 1 mM DTT, 4% glycerol, room temperature, 30 min; GST-TFs on glutathione beads, 16-mer random dsDNA library, 0.1% formaldehyde crosslink after washing; high values mean tight binding", "details_in_all_cases": "protein: recombinant; tags: N-terminal GST; dsDNA, one strand shown", "key": {"ELK1": {"target": "T1, ELK1 (Homo sapiens, UniProt P19419 1-428)", "T1 sequence": "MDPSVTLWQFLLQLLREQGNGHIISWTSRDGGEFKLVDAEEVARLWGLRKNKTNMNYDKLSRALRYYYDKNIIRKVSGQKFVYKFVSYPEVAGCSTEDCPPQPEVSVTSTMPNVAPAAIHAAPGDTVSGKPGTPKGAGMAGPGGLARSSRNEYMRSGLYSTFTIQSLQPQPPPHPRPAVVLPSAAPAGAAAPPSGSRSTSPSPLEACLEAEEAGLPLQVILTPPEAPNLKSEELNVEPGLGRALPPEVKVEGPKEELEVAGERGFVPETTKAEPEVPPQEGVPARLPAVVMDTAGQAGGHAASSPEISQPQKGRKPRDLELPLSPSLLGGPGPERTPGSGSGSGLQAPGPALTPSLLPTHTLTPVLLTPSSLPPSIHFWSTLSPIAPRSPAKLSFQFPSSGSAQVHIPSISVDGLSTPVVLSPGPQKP", "summary_of_the_method": "(§1)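 Binding signal is each hexamer's read frequency for a factor divided by its frequency in the tag-only sample. The factors were GST-fused human transcription factors from yeast, captured on glutathione beads, DNA-barcoded and pooled with that sample. Pools were incubated with 200 nmole of a random double-stranded 16-mer DNA library in Tris/NaCl/DTT/glycerol buffer at room temperature for 30 min, then washed, crosslinked with 0.1% formaldehyde, proximity-ligated with BsaI/T4 ligase (1 h, 37 °C), PCR-amplified and sequenced on an Illumina NextSeq500.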"}, "GABPA": {"target": "T2, GABPA (Homo sapiens, UniProt Q06546 1-454)", "T2 sequence": "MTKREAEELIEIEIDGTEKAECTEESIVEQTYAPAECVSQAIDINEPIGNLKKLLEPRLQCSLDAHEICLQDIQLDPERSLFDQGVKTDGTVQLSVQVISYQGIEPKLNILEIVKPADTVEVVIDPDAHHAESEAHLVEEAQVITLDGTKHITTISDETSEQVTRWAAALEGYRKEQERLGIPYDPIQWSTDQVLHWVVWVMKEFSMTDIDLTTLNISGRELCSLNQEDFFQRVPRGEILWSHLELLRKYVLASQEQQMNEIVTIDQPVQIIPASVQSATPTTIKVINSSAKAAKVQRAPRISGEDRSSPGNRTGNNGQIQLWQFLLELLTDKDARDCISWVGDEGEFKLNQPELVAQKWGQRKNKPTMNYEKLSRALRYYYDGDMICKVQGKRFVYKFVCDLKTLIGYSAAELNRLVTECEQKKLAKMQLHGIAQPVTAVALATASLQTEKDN", "summary_of_the_method": "as §1"}, "ERG": {"target": "T3, ERG (Homo sapiens, UniProt P11308 1-479)", "T3 sequence": "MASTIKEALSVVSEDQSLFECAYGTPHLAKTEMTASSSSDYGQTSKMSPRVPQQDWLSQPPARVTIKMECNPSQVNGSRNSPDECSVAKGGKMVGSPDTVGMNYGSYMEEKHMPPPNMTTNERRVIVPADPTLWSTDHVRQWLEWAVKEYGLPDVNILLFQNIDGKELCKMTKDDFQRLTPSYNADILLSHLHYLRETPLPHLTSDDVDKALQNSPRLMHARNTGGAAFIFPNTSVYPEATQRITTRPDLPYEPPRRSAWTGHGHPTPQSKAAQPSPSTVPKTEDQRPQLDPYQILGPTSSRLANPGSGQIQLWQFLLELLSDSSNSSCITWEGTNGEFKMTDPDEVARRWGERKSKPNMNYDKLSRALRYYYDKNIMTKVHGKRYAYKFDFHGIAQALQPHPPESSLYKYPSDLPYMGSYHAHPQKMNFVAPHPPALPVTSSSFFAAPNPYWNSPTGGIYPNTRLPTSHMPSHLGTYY", "summary_of_the_method": "as §1"}, "ELF1": {"target": "ELF1 (Homo sapiens, UniProt P32519 1-619)", "sequence (P32519 whole entry)": "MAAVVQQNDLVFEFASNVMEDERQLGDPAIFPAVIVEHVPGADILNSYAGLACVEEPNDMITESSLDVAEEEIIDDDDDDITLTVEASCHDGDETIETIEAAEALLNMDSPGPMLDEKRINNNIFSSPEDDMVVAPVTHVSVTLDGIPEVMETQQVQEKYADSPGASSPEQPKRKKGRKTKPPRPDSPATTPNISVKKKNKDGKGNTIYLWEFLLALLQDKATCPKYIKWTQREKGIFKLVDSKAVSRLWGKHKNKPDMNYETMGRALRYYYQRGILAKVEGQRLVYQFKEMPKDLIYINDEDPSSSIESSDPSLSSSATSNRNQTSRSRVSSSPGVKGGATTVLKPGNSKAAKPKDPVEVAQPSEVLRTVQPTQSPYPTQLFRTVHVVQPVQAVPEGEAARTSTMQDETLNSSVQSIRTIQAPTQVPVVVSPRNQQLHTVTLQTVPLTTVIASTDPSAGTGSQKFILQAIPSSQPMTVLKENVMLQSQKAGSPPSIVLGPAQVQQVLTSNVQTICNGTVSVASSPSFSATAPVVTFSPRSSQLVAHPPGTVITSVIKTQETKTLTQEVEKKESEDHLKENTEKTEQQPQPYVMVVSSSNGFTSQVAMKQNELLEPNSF", "summary_of_the_method": "as §1"}, "EHF": {"target": "T4, EHF (Homo sapiens, UniProt Q9NZC4 1-300)", "T4 sequence": "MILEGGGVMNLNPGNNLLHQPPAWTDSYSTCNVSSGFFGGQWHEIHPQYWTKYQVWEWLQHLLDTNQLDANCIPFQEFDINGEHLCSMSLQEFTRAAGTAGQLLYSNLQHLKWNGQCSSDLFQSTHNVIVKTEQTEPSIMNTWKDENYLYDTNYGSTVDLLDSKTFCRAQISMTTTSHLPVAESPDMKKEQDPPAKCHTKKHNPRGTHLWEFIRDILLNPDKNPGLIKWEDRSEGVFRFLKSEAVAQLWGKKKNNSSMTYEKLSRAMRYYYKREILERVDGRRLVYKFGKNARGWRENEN", "summary_of_the_method": "as §1"}, "SPIB": {"target": "SPIB (Homo sapiens, UniProt Q01892 1-262)", "sequence (Q01892 whole entry)": "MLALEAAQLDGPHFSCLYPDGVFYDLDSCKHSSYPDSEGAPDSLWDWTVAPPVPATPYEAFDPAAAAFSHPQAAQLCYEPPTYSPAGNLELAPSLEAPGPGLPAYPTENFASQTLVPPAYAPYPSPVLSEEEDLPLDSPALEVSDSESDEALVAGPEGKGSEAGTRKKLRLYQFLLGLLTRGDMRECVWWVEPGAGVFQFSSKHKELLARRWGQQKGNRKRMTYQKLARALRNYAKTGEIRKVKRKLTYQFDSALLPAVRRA", "summary_of_the_method": "as §1"}, "FEV": {"target": "T5, FEV (Homo sapiens, UniProt Q99581 1-238)", "T5 sequence": "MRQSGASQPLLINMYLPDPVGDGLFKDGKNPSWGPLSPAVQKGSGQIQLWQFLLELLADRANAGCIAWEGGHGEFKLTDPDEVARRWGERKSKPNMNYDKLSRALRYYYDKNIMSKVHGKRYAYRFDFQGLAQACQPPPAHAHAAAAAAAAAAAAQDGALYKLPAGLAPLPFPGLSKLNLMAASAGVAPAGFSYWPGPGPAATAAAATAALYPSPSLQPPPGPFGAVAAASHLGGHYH", "summary_of_the_method": "as §1"}, "ETV5": {"target": "ETV5 (Homo sapiens, UniProt P41161 1-510)", "sequence (P41161 whole entry)": "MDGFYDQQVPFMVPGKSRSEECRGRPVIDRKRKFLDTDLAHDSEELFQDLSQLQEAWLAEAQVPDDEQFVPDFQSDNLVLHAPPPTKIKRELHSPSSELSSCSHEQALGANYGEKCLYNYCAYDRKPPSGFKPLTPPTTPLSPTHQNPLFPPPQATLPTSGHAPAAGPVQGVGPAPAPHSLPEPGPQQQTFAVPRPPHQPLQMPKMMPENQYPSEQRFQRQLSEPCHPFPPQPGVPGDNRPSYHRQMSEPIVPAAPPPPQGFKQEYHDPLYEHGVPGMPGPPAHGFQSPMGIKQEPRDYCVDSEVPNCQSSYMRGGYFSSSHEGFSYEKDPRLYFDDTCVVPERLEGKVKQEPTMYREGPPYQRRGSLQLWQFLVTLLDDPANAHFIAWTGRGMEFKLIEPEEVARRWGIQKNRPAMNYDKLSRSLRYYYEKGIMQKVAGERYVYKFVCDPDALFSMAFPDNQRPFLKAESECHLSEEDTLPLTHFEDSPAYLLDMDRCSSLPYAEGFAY", "summary_of_the_method": "as §1"}, "ELF4": {"target": "ELF4 (Homo sapiens, UniProt Q99607 1-663)", "sequence (Q99607 whole entry)": "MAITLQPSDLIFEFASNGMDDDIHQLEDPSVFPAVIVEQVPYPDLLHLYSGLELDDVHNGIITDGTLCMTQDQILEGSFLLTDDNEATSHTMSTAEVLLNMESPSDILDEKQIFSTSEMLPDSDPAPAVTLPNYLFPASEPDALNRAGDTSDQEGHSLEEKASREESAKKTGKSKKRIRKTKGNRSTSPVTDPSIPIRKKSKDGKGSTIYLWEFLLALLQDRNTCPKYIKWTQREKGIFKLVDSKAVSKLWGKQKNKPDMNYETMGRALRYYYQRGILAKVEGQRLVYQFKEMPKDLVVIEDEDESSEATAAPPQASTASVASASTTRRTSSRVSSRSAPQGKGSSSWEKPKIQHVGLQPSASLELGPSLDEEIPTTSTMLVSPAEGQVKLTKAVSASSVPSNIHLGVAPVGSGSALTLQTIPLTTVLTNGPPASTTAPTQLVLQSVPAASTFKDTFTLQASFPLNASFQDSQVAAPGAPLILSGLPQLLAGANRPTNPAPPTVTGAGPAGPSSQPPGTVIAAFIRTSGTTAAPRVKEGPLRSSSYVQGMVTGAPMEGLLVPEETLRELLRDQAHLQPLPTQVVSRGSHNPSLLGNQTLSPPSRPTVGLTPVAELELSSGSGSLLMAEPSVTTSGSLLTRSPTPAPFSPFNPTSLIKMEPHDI", "summary_of_the_method": "as §1"}, "ELK4": {"target": "T6, ELK4 (Homo sapiens, UniProt P28324-2 1-405)", "T6 sequence": "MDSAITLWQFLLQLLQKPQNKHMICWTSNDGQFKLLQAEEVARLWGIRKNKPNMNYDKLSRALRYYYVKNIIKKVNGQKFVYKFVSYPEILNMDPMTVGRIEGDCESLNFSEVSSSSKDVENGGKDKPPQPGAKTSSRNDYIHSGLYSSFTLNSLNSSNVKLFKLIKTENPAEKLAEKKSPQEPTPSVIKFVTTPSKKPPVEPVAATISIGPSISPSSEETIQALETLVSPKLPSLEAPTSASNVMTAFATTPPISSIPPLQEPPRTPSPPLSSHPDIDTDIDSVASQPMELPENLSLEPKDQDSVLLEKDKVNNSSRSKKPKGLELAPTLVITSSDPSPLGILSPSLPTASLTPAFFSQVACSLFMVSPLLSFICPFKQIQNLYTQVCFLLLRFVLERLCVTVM", "summary_of_the_method": "as §1"}}, "data": [{"sequence": "AAGATC", "values": [{"measurement": "binding signal", "setting": "ELK1", "value": "1.07 fold enrichment (6-mer frequency, TF over GST control)"}, {"measurement": "binding signal", "setting": "GABPA", "value": "1.08 fold enrichment (6-mer frequency, TF over GST control)"}, {"measurement": "binding signal", "setting": "ERG", "value": "1.07 fold enrichment (6-mer frequency, TF over GST control)"}, {"measurement": "binding signal", "setting": "ELF1", "value": "1.05 fold enrichment (6-mer frequency, TF over GST control)"}, {"measurement": "binding signal", "setting": "EHF", "value": "1.04 fold enrichment (6-mer frequency, TF over GST control)"}, {"measurement": "binding signal", "setting": "SPIB", "value": "1.13 fold enrichment (6-mer frequency, TF over GST control)"}, {"measurement": "binding signal", "setting": "FEV", "value": "1.03 fold enrichment (6-mer frequency, TF over GST control)"}, {"measurement": "binding signal", "setting": "ETV5", "value": "1.03 fold enrichment (6-mer frequency, TF over GST control)"}, {"measurement": "binding signal", "setting": "ELF4", "value": "1.03 fold enrichment (6-mer frequency, TF over GST control)"}, {"measurement": "binding signal", "setting": "ELK4", "value": "1.01 fold enrichment (6-mer frequency, TF over GST control)"}]}]}
